RORgamma inh: inhibitors of mouse ROR gamma transcriptional activity. P51450. Drosophila S2 Gal4-RORgamma UAS-luciferase reporter, 20 h. Potency, µM (top dose mostly 53.6 µM), inactives show at the top dose activity change, negative = inhibition, actives largely listed as inhibitors. 5.4% of 310,000 active. AID 2551; note: potency is the fitted concentration of half-maximal effect; nearly all actives have a fitted effect of over 60% in size
Target sequence (P51450 whole entry, looked up, the tested form may be a part): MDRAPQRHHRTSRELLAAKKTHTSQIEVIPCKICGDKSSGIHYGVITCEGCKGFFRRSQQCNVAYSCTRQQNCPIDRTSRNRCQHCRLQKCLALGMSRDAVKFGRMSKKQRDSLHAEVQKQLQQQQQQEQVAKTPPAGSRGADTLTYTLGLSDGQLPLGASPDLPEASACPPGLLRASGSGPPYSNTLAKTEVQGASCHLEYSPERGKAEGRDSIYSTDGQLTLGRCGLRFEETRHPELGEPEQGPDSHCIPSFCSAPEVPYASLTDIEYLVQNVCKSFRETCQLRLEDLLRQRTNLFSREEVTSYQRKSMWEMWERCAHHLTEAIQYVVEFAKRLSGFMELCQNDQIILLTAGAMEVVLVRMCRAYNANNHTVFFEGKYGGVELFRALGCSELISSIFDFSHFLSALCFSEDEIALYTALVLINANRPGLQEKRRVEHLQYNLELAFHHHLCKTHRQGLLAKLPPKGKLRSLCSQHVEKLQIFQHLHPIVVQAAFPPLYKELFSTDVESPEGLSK
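Drosophila S2 cells stably expressing Gal4-DBD/mouse RORγ fusion under metallothionein promoter plus UAS-luciferase; compound 1 h, then 700 uM CuSO4 induction for 20 h at ambient temperature; inhibition read as reduced luminescence.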
Gal4-VP16 FLuc: counter-screen for ROR gamma inhibitors: Gal4-VP16 reporter; Drosophila S2 Gal4-VP16 UAS-luciferase, luminescence, 20 h; Potency, µM (doses to about 53.6 µM), for the others: at the highest dose activity, negative = inhibition, most hits filed as inhibitors; 3.5% of 310,000 active; AID 2546;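 note: Gal4-VP16 expression switched on by copper sulfate through the metallothionein promoter; potency is the fitted concentration of half-maximal effect; nearly all actives have a fitted effect of over 50% in size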
TDP1 cell noCPT: qHTS for Inhibitors of human tyrosyl-DNA phosphodiesterase 1 (TDP1): qHTS in cells in absence of CPT | 15% of 420,000 active | DT40 Tdp1-/- hTDP1 cells, no CPT, ATP luminescence, 48 h | Potency, µM (titrated, usually from 46.2 µM), inactives show at the highest dose activity change, negative = growth inhibition, usual class: inhibitors; note: potency is the fitted concentration of half-maximal effect; nearly all actives have a fitted effect of over 55% in size
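Compound effects on proliferation are scored in DT40 Tdp1-/-;hTDP1 cells in the absence of CPT. ATP levels (CellTiter-Glo luminescence) are recorded after a ≥48 hr, 37 °C incubation.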
TDP1 cell CPT: DT40-hTDP1 cell growth loss with CPT | chicken DT40 Tdp1-/-;hTDP1 cells + 20 nM CPT, ATP luminescence, 48 h | Potency, µM (top dose mostly 46.2 µM), for the others: at the highest dose activity change, negative = growth inhibition, actives largely listed as inhibitors | AID 686979 | 12% of 420,000 active; note: potency is the fitted concentration of half-maximal effect; nearly all actives have a fitted effect of over 55% in size
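Cell growth measured by CellTiter-Glo luminescence after a minimum 48 h, 37 C compound exposure with 20 nM CPT in Tdp1-knockout DT40 cells stably expressing hTDP1, seeded 400/well; qHTS titration format.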
LDHA inh: inhibitors of human lactate dehydrogenase A; P00338; purified LDHA, NADH/diaphorase-resazurin fluorescence; hits give low values; activity change, % (values are at about 110 or 230 µM); 0.15% of 480,000 active; AID 1347041; in the data active = activity change below about -30%; inconclusive = mostly about -25% to -30%;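 note: plate controls were DMSO wells for no effect and wells without enzyme for full effect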
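Enzyme activity of human lactate dehydrogenase 5 (2 nM; 0.06 mM NADH, 0.2 mM pyruvate, 5 min, RT) is measured via a resazurin/diaphorase fluorescence readout of residual NADH.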
IL-1B inflam inh: blocks inflammasome-driven IL-1 beta release; 4.7% of 360,000 active; activity change, % at 57.5 µM; THP-1 LPS/ATP IL-1B secretion, AlphaLISA, 16 h; hits give low values; in the data active = activity change below about -50%; inconclusive = mostly about -30% to -49%
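Secreted IL-1B measured by AlphaLISA bead assay after 16 h compound exposure of THP-1 cells; compounds (final up to 57.5 uM) added 1 h before LPS (250 ng/mL) and ATP (1.25 mM) stimulation; lower signal means less secretion.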
The depositor's hits bear a star. Sampled rows, rich in hits. Any-hit rate of the full collection: about 18%. Unless noted, calls come from the whole dose curve; as a rule, active = well fitted curve in the direction sought with a large enough effect; inconclusive = small, poorly fitted or top-dose-only effect, or another doubt; inactive = no such curve, though single readings can be large; an effect the other way counts as inactive or inconclusive. Unless noted, % is set by controls: 0 for no effect and ±100 for the full control effect.

Results for Cc1cc(C)c(NC(=O)Nc2ccccc2)c(Cl)c1 ?
RORgamma inh: -3.7%; Gal4-VP16 FLuc: -10.2%; TDP1 cell noCPT: inconclusive; TDP1 cell CPT: 16.4µM*; LDHA inh: -3.6; IL-1B inflam inh: 13.8

Results for COc1ccccc1NC(=S)N(Cc1ccco1)Cc1cc2cccc(C)c2[nH]c1=O ?
RORgamma inh: 17.7%; Gal4-VP16 FLuc: -7.6%; TDP1 cell noCPT: inconclusive; TDP1 cell CPT: inconclusive; LDHA inh: -3.4; IL-1B inflam inh: -18.6

What do the screens show for `Cc1cc(OCCCCN2C(=O)NC(C)(C)C2=O)ccc1[N+](=O)[O-]`?
RORgamma inh: inconclusive; Gal4-VP16 FLuc: inconclusive; TDP1 cell noCPT: 11.6µM*; TDP1 cell CPT: inconclusive; LDHA inh: 1.5; IL-1B inflam inh: -10.4

What do the screens show for `CCN(CC)S(=O)(=O)c1ccc(N/N=C(\C)c2ccc(OC)cc2O)nc1`?
RORgamma inh: 0.708µM*; Gal4-VP16 FLuc: 2.51µM*; TDP1 cell noCPT: 29.1µM*; TDP1 cell CPT: 3.26µM*; LDHA inh: -5.9; IL-1B inflam inh: 243.5

What do the screens show for `Cc1cccc(NC(=O)c2nc[nH]c2C(=O)Nc2ccccc2F)c1`?
TDP1 cell noCPT: inconclusive; TDP1 cell CPT: inconclusive; LDHA inh: -1.2; IL-1B inflam inh: 8.7

What do the screens show for `CCOC(=O)c1c(C)nc2c(c1-c1ccccc1)C(=O)c1ccccc1-2`?
RORgamma inh: 10.4%; Gal4-VP16 FLuc: -1.4%; TDP1 cell noCPT: inconclusive; TDP1 cell CPT: inconclusive; LDHA inh: 6.9; IL-1B inflam inh: -53.7*

Results for CCOc1cc(C(=O)OCC(=O)NC(N)=O)cc(OCC)c1OCC ?
LDHA inh: 3.0

Results for Cn1c(SCC(=O)O)nc2sc3c(c2c1=O)CCC3 ?
RORgamma inh: -25.9%; Gal4-VP16 FLuc: 5.7%; TDP1 cell noCPT: -15.8%; TDP1 cell CPT: -13.7%; LDHA inh: 0.6; IL-1B inflam inh: 17.8

Results for CC(=O)c1c(C)[nH]c(C(=O)OCC(=O)Nc2ccc3c(c2)OCCO3)c1C ?
TDP1 cell noCPT: 20.6µM*; TDP1 cell CPT: inconclusive; LDHA inh: 1.4; IL-1B inflam inh: 25.6

How did Cc1ccc(NC(=O)C(C)N(C)Cc2ccc3c(c2)OCCO3)cc1 (configuration not stated) do in these assays?
LDHA inh: 0.9

Results for CCOC(=O)c1c(C)[nH]c(C2=NNC(=Nc3ccccc3OC)SC2)c1C ?
RORgamma inh: 1.4%; Gal4-VP16 FLuc: -12.5%; TDP1 cell noCPT: 18.4µM*; TDP1 cell CPT: inconclusive; LDHA inh: 3.7; IL-1B inflam inh: -62.2*

What do the screens show for `CCCCCCCCCC(=O)Nc1c(C)cc(C)cc1C`?
LDHA inh: -4.0

Results for O=C(O)c1cccc(Nc2nc3ccccc3nc2NS(=O)(=O)c2ccc(Br)cc2)c1 ?
LDHA inh: 3.7

What do the screens show for `O=C1C2C3C=CC(CC3)C2C(=O)N1c1cccc(C(F)(F)F)c1` (configuration not stated)?
RORgamma inh: -12.8%; Gal4-VP16 FLuc: 2.8%; TDP1 cell noCPT: -4.5%; TDP1 cell CPT: 13.9%; LDHA inh: -3.3; IL-1B inflam inh: -10.7

What do the screens show for `Cc1ccccc1-c1ccc(/C=C2/SC(N3CCOCC3)=NC2=O)o1`?
RORgamma inh: 12.5%; Gal4-VP16 FLuc: -7.6%; TDP1 cell noCPT: 7.31µM*; TDP1 cell CPT: 2.91µM*; LDHA inh: 2.6; IL-1B inflam inh: -75.5*

What do the screens show for `CCOC(=O)c1sc2ncnc(NCC(c3cccs3)N(C)C)c2c1C` (configuration not stated)?
RORgamma inh: inconclusive; Gal4-VP16 FLuc: inconclusive; TDP1 cell noCPT: inconclusive; TDP1 cell CPT: 29.1µM*; LDHA inh: -7.8; IL-1B inflam inh: 2.8

What do the screens show for `Cc1ccc(OCC(=O)N2CCN(c3nnc(-c4ccc(C)cc4)c4ccccc34)CC2)cc1`?
RORgamma inh: inconclusive; Gal4-VP16 FLuc: inconclusive; TDP1 cell noCPT: 23.1µM*; TDP1 cell CPT: 16.4µM*; LDHA inh: 4.5; IL-1B inflam inh: -87.0*

What do the screens show for `CCNC(=S)NNC(=O)CCc1nc2cc(Cl)ccc2n(Cc2ccccc2)c1=O`?
RORgamma inh: 6.31µM*; Gal4-VP16 FLuc: -9.6%; TDP1 cell noCPT: inconclusive; TDP1 cell CPT: -10.0%; LDHA inh: -12.4; IL-1B inflam inh: -3.2

Results for COc1ccc(-c2c(-c3ccc4ccccc4c3)[nH]c3c2c(=O)[nH]c(=O)n3C)cc1 ?
LDHA inh: 0.9

How did O=C(CN1C(=O)c2ccccc2S1(=O)=O)c1cccc(Br)c1 do in these assays?
RORgamma inh: inconclusive; Gal4-VP16 FLuc: -17.5%; TDP1 cell noCPT: -4.4%; TDP1 cell CPT: 3.6%; LDHA inh: -7.5; IL-1B inflam inh: 4.0

How did CCn1cc(C(=O)N2CCCC(C(=O)c3ccc4ccccc4c3)C2)cn1 (configuration not stated) do in these assays?
RORgamma inh: 23.6%; Gal4-VP16 FLuc: -4.4%; TDP1 cell noCPT: -13.7%; TDP1 cell CPT: -10.3%; LDHA inh: -3.2; IL-1B inflam inh: -15.0

How did COc1ccccc1NC(=O)C1=C(C)NC(SCC(=O)c2ccc(C)cc2)=C(C#N)C1c1ccco1 (configuration not stated) do in these assays?
RORgamma inh: -29.3%; Gal4-VP16 FLuc: 3.2%

What do the screens show for `Cc1cc(Cl)cc(C)c1OCCn1ccnc1`?
RORgamma inh: -31.7%; Gal4-VP16 FLuc: 1.3%; TDP1 cell noCPT: 5.17µM*; TDP1 cell CPT: 5.17µM*; LDHA inh: -4.1; IL-1B inflam inh: 160.3

How did Cc1cc(-c2nn(-c3ccccc3F)cc2CNCCc2cnccn2)c(C)s1 do in these assays?
RORgamma inh: -15.1%; Gal4-VP16 FLuc: -3.7%; TDP1 cell noCPT: -28.3%; TDP1 cell CPT: inconclusive; LDHA inh: 0.9; IL-1B inflam inh: -62.5*

How did CCc1ccc(OCc2nnc(SCc3ccc(C(C)(C)C)cc3)n2CC(C)C)cc1 do in these assays?
LDHA inh: 2.6

Results for CCOC(=O)C(/C=C(\C#N)C(=O)OCC)=C(/N)N1CCN(c2ccc(Cl)cc2)CC1 ?
RORgamma inh: -25.3%; Gal4-VP16 FLuc: 3.6%; TDP1 cell noCPT: 16.4µM*; TDP1 cell CPT: -14.6%; LDHA inh: 2.7; IL-1B inflam inh: -8.0

What do the screens show for `Fc1ccc(CNC2=NCCNC23CCCCCC3)cc1`?
LDHA inh: 4.5

Results for Cc1c(-c2ccc(Cl)cc2)c(=O)oc2ccc(OS(=O)(=O)c3ccccc3)cc12 ?
LDHA inh: -4.0

How did OCCNc1ncnc2c1sc1nc(N3CCOCC3)c3c(c12)CCC3 do in these assays?
RORgamma inh: -2.6%; Gal4-VP16 FLuc: -12.0%; TDP1 cell noCPT: 14.6µM*; TDP1 cell CPT: inconclusive; LDHA inh: 5.3; IL-1B inflam inh: -52.7*

Results for O=C(c1coc(=O)c(Br)c1)N1CCC(C(O)(c2ccccc2)c2ccccc2)CC1 ?
RORgamma inh: 26.0%; Gal4-VP16 FLuc: 21.1%; TDP1 cell noCPT: 1.84µM*; TDP1 cell CPT: 0.651µM*; LDHA inh: -5.8; IL-1B inflam inh: -16.6

Results for COc1cc(/C=N/NC2=NC(C)(C)Cc3ccccc32)cc(OC)c1OC ?
RORgamma inh: 2.6%; Gal4-VP16 FLuc: 3.6%; TDP1 cell noCPT: 20.6µM*; TDP1 cell CPT: inconclusive; LDHA inh: -6.3; IL-1B inflam inh: -6.6

How did CC(=O)c1c(C)[nH]c(C(=O)OCC(=O)Nc2ccc(Cl)cc2[N+](=O)[O-])c1C do in these assays?
RORgamma inh: inconclusive; Gal4-VP16 FLuc: 5.01µM*; TDP1 cell noCPT: 1.84µM*; TDP1 cell CPT: 3.66µM*; LDHA inh: 1.0; IL-1B inflam inh: 28.2

From PubChem BioAssay
